The values below come from ChEMBL document CHEMBL3988442, “University of Dundee, Small-Polar-MMV Screening Library” (2021).

Design in all cases: scale not given: direction of the effect not stated beside the values
Experiment [1] concerns the target Protein translocase subunit SecA (Escherichia coli (strain K12)) (UniProt P10408). In words: Assay to Identify E. coli SecA ATPase Inhibitors. It is filed as functional. The following applies: 30 µM.
In experiment [2] the target is T1, Ubiquitin-activating enzyme e1, putative (Leishmania donovani (strain BPK282A1)) (UniProt E9BSI1).
T1 sequence (whole entry): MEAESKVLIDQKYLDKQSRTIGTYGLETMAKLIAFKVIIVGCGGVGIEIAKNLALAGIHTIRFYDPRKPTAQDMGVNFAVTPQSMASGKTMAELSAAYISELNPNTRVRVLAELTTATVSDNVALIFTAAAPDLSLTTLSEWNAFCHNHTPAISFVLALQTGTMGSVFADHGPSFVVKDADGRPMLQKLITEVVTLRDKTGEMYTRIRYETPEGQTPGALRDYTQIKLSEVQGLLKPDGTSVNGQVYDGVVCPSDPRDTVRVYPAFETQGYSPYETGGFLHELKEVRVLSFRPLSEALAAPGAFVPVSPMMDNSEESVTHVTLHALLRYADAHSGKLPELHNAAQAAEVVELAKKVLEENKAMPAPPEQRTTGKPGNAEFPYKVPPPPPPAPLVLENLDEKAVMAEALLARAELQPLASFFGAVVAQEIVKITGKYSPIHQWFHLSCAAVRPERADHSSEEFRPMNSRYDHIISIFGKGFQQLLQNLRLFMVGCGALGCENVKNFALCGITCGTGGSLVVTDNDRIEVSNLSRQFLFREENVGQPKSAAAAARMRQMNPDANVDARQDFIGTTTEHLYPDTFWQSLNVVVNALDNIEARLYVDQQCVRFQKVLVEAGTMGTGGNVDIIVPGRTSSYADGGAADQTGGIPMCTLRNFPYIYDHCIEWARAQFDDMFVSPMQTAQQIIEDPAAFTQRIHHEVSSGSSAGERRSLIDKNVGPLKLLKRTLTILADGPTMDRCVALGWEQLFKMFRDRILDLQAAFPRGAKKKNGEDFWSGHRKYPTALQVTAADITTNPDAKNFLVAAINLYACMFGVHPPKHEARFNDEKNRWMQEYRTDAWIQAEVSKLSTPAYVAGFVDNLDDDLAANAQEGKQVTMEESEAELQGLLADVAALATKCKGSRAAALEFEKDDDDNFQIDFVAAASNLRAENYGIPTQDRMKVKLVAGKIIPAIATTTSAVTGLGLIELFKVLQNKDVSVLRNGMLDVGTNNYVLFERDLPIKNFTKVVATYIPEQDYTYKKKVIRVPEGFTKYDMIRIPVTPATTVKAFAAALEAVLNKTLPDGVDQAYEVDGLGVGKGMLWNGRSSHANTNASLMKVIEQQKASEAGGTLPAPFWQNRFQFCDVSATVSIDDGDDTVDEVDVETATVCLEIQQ
In words: Leishmania donovani Ubiquitin Activating Enzyme (LdE1). The class given is functional. As to conditions: 30 µM.

In experiment [3] the target is AMP-activated protein kinase, AMPK (Homo sapiens) (UniProt P54646+O43741+P54619+Q9UGJ0+Q9Y478+Q13131+Q9UGI9). Kind of experiment: AMP-dependent Kinase enzyme assay. An in vitro enzyme assay that detects ADP turnover that is directly proportional to AMPK activity. This uses naive AMPK that is activated during the assay with MK-8722. It is filed as functional. As to conditions: 30 µM.

The target of experiment [4] is Sialic acid-binding Ig-like lectin 9 (Homo sapiens) (UniProt Q9Y336). Kind of experiment: Hs-Siglec9 ALPHAscreen SOP 20170721. The following applies: 10 µM. Background: Bead proximity is the source of the signal in Alpha formats.
In a further experiment the test system is Trypanosoma cruzi. Kind of experiment: Trypanosoma cruzi phosphomannomutase and mannose-1-phosphate guanylyltransferase assay. It is filed as functional. The following applies: 10 µM.
Experiment [5] deals with T2, Arginase-2, mitochondrial (Homo sapiens) (UniProt P78540).
T2 sequence (whole entry): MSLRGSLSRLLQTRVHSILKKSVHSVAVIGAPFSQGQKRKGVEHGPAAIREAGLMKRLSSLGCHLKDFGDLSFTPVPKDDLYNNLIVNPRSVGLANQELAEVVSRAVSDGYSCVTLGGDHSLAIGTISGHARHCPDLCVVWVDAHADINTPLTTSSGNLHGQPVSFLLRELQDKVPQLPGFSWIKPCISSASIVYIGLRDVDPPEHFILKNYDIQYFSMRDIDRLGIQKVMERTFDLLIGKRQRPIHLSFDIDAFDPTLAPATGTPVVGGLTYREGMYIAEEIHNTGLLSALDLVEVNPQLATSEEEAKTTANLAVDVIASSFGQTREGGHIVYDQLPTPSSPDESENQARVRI
Kind of experiment: in vitro enzyme assay to detect the production of urea directly proportional to the activity of Arginase II. Further: in the data most compounds retested in dose-response had high values. It is filed as functional. The following applies: 33.3 µM.

The target in experiment [6] is T3, Proteasome subunit beta (Trypanosoma cruzi) (UniProt O96673).
T3 sequence (whole entry): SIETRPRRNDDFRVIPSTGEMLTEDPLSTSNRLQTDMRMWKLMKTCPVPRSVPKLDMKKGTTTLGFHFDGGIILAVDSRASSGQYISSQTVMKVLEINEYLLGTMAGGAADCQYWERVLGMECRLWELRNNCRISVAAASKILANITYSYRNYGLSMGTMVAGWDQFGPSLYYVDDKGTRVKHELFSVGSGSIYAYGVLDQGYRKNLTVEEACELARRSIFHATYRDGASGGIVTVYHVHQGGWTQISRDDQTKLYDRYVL
In words: Trypanosoma cruzi proteasome chymotrypsin-like activity (TcProtChymo) assay. Further: in the data most compounds retested in dose-response had high values. It is filed as functional. The following applies: 9.37 µM.

For the next experiment, the species on record is Homo sapiens. Kind of experiment: To identify inhibition of the IFN signalling (Jak-Stat) pathway via expression of an eGFP reporter gene under the control of an IFN-stimulated response element (ISRE) containing MxA promoter. As to conditions: 30 µM. The class given is functional. For orientation: Reporter assays use an easily measured gene product as a stand-in for the process of interest.

Experiment [7] has as its target T4, Tyrosyl-tRNA synthetase, putative (Trypanosoma cruzi (strain CL Brener)) (UniProt Q4DSP6).
T4 sequence (whole entry): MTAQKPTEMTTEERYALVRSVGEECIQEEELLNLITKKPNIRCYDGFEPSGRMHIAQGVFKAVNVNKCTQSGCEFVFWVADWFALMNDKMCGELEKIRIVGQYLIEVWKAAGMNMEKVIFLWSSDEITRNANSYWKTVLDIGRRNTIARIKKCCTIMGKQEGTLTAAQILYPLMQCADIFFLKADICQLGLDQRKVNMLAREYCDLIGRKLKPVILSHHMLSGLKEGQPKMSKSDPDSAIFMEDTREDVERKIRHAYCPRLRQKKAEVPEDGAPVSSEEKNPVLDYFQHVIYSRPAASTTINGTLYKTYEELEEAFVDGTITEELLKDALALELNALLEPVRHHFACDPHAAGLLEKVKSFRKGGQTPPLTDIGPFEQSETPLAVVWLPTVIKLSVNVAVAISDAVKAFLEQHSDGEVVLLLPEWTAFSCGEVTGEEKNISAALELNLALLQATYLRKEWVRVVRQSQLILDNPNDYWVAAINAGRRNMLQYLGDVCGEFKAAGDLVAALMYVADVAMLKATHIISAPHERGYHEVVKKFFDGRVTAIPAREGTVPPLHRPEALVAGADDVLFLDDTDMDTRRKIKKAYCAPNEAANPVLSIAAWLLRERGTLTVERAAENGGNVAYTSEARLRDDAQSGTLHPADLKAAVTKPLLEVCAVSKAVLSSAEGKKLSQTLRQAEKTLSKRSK
In words: Trypanosoma cruzi tyrosyl tRNA synthetase (TcYRS) _High Tyrosine SOP. Further: in the data most compounds retested in dose-response had high values. The class given is functional. As to conditions: 30 µM.

Experiment [8] has as its target T4, Tyrosyl-tRNA synthetase, putative (Trypanosoma cruzi (strain CL Brener)). Kind of experiment: Trypanosoma cruzi tyrosyl tRNA synthetase (TcYRS) SOP. It is filed as functional. As to conditions: 30 µM.
The target of experiment [9] is Chromo domain-containing protein 1 (Saccharomyces cerevisiae (strain ATCC 204508 / S288c) (Baker's yeast)) (UniProt P32657). Kind of experiment: ScCHD-1 Enzyme Inhibition Assay. Further: in the data most compounds retested in dose-response had high values. The class given is functional. As to conditions: 30 µM.

For some of these results: Potency and affinity values are given separately.

Sequence of Protein translocase subunit SecA (Escherichia coli (strain K12)) (P10408 whole entry): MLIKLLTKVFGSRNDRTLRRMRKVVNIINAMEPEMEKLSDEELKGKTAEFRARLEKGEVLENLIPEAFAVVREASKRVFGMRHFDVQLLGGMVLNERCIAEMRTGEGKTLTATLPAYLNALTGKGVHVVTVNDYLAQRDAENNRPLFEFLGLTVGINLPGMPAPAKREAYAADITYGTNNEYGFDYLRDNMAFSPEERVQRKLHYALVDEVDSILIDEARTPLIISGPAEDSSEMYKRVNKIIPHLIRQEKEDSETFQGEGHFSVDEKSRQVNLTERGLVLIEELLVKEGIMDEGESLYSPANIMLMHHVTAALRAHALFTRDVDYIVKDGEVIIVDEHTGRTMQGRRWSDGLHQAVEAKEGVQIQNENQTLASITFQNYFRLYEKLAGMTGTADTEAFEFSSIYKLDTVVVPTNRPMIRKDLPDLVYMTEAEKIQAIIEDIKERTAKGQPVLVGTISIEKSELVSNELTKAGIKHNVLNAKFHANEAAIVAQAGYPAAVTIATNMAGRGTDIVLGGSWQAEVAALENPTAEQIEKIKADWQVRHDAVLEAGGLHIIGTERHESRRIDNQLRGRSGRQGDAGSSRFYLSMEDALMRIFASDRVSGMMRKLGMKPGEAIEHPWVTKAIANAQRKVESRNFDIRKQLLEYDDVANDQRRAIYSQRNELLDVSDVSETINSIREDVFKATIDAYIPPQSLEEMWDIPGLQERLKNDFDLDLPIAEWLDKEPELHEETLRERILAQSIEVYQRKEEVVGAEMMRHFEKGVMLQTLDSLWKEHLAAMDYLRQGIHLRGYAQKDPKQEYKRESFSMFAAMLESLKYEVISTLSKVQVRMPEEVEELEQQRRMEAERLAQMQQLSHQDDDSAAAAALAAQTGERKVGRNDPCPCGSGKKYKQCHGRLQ
Sequence of Chromo domain-containing protein 1 (Saccharomyces cerevisiae (strain ATCC 204508 / S288c) (Baker's yeast)) (P32657 whole entry, the tested form may be a part): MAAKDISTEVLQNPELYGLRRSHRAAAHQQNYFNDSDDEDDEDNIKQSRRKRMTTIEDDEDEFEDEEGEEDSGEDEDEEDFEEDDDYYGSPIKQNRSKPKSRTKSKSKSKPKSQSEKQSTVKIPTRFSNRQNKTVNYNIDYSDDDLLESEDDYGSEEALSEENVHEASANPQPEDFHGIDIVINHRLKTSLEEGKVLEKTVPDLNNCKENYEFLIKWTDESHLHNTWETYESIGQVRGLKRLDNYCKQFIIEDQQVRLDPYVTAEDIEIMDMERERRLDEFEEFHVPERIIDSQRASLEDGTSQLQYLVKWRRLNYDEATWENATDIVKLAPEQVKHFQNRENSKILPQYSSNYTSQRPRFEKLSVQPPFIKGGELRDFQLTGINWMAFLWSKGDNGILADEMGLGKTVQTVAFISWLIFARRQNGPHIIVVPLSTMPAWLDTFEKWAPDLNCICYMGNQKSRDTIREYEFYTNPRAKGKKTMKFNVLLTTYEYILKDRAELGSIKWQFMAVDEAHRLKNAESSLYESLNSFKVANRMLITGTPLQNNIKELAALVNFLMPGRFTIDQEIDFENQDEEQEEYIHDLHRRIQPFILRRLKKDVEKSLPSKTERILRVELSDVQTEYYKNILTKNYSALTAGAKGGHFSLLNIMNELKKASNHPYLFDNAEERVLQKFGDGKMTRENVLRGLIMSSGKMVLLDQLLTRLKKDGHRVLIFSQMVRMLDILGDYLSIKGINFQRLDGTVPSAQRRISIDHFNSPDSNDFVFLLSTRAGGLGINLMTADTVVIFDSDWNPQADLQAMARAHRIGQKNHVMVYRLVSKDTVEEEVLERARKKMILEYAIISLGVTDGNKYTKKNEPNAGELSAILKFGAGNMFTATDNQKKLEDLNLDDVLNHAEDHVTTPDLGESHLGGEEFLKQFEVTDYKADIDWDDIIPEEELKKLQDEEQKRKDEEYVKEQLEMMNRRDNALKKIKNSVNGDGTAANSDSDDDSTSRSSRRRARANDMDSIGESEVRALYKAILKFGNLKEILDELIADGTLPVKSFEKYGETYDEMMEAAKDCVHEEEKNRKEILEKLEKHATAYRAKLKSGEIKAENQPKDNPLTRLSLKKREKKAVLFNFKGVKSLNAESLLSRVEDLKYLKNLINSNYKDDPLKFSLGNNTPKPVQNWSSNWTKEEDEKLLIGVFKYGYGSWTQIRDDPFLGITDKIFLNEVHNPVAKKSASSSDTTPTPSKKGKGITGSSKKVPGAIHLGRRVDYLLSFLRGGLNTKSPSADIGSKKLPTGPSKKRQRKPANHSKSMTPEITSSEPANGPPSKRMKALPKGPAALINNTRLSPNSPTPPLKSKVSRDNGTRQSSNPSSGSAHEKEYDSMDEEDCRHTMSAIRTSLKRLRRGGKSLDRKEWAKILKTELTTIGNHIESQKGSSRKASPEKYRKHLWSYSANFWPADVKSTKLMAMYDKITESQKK
Sequence of Sialic acid-binding Ig-like lectin 9 (Homo sapiens) (Q9Y336 whole entry): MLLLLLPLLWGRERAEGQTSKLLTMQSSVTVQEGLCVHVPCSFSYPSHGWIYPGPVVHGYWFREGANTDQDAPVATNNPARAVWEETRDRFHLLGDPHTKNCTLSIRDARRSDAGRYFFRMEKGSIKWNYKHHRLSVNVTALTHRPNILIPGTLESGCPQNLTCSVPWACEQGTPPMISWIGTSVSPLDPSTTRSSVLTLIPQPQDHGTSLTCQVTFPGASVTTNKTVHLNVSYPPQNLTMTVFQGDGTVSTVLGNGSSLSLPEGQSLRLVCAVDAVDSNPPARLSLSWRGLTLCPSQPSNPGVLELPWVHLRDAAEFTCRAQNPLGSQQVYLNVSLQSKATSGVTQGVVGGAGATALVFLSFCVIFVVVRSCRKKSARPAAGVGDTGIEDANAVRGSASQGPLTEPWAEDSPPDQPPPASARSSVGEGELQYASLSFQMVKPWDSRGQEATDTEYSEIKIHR

For `Cn1cnc2c1C(COCC1CC1)CN(C(=O)Cc1ccsc1)C2` (stereo not drawn), the Percent Effect in experiment [1] was -4.47%; in experiment [2] it was 10.4%; in [3], -8.29%; in [4], 8.48%; in the experiment on Trypanosoma cruzi, 6.02%; in experiment [5], -8.39%. The Percent Effect in [6] worked out at 7.14%; in the experiment filed under Homo sapiens it was 9.25%; in experiment [7], 2.12%; in [8], 6.41%; in [9], 84.8%.

Turning to `COCCCC1CCCN(C(=O)CCc2cc(O)no2)C1` (stereo not drawn), the Percent Effect in experiment [1] was 0.503%; in experiment [2], 4.17%; in experiment [3] it was -6.36%; in [4] it was 2.98%; with Trypanosoma cruzi, 1.46%; in [5], 13.2%. Moreover, the Percent Effect is 18.2% in experiment [6]; 12.3% in the experiment filed under Homo sapiens; 8.42% in experiment [7]; 15.4% in [8]; -2.19% in experiment [9].

With `CCO[C@@H]1CCN(C(=O)c2cscn2)[C@@H]1Cc1cnn(C)c1`, the Percent Effect in [1] was -1.12%; in experiment [2] it was 0%; in experiment [3] it was 9.65%; in experiment [4], 4.98%; in the experiment on Trypanosoma cruzi it was -5.12%; in [5], 2.1%. For the same compound, the Percent Effect is -1.15% in [6]; 1.8% in the experiment filed under Homo sapiens; 2.13% in experiment [7]; 3.85% in experiment [8]; 1.69% in experiment [9].

Take `CC(C)Oc1ncccc1CNC(=O)C1CCCN(C(=O)C2CC2)C1` (stereo not drawn): the Percent Effect was -5.21% in experiment [1]; 5.26% in experiment [2]; -7.89% in experiment [3]; -1.61% in experiment [4]; -4.89% in the experiment on Trypanosoma cruzi; 0% in experiment [5]. Moreover, the Percent Effect in experiment [6] was 7.52%; in the experiment filed under Homo sapiens it was 24.1%; in experiment [7] it was 2.45%; in experiment [8] it was 7.32%; in experiment [9] it was -4.9%.

Regarding `Cc1ccc(NC(=O)CNc2cccc3c2CCCC3)c(Br)c1`, the Percent Effect is -0.516% in experiment [1]; 0% in experiment [2]; -8.17% in [3]; 10.7% in [4]; 1.07% in the experiment with Trypanosoma cruzi; 27.1% in experiment [5]. Besides, the Percent Effect is 12.3% in experiment [6]; -16% in the experiment filed under Homo sapiens; 5.38% in experiment [7]; 6.17% in experiment [8]; -12.9% in experiment [9].

`CCc1noc(C(C)N(C)CC(=O)Nc2c(C)cccc2C)n1` (stereo not drawn): the Percent Effect was 1.06% in experiment [1]; 11% in [2]; 6.59% in experiment [3]; 4.7% in experiment [4]; 4.31% in the experiment with Trypanosoma cruzi; 16.8% in experiment [5]. In addition, the Percent Effect in experiment [6] was 8.7%; in the experiment filed under Homo sapiens it was -3.6%; in experiment [7] it was 4.3%; in experiment [8], 15%; in experiment [9], -7.1%.

On to `O=C(c1ccc(-n2ccnc2)nc1)N1CCCC(n2cccn2)C1` (stereo not drawn), for which the Percent Effect in experiment [1] is -0.548%; in experiment [2], 7.89%; in experiment [3] it was -2.37%; in experiment [4], 3.05%; in the experiment on Trypanosoma cruzi, -2.63%; in experiment [5] it was 7.28%. Besides, the Percent Effect in experiment [6] is -0.501%; in the experiment listed under Homo sapiens, 15.7%; in experiment [7], 5.39%; in [8], 9.76%; in experiment [9] it was 0.587%.

For the compound `CCn1cc(CN2C[C@@H]3CCCN3C[C@@H]2CCSC)c(C)n1`, the Percent Effect in experiment [1] was -1.75%; in [2], 5.33%; in experiment [3] it was 8.44%; in experiment [4], 4.09%; in the experiment with Trypanosoma cruzi, -4.53%; in experiment [5], 2.1%. Further, the Percent Effect stood at 8.37% in experiment [6]; 3.9% in the experiment filed under Homo sapiens; 3.19% in [7]; 6.41% in experiment [8]; 0.13% in experiment [9].
